# Reference: PubChem BioAssay (NCATS)
# Results filed as inconclusive are left out. A call without a number means that no potency is given here. Calls of active or inactive are those of the source. Calls come from the whole dose curve; as a rule, active = well fitted inhibition curve with a large enough effect; inconclusive = small, poorly fitted or top-dose-only effect; inactive = flat fitted curve, though single readings scatter.
# Test system: Zika virus NS2B-NS3 protease
# Assay: Primary screen GU AMC qHTS for Zika virus inhibitors (AID 1347154); note: nearly all actives have a fitted effect of over 70% in size
# Conditions: Zika NS2B-NS3 unlinked protease, AMC fluorogenic substrate; series mostly up to 54.1 µM
# Summary of the method: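 Unlinked Zika NS2B hydrophilic domain/NS3 protease domain noncovalent complex (25 nM final) in 10 mM Tris-HCl pH 8.0, 0.01% Tween 20, with AMC peptide substrate. Fluorescence (ex 340, em 450 nm) change over 15 min, room temperature; percent inhibition fitted to 4-parameter Hill equation.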
Structure (SMILES),Potency,"activity change, negative = inhibition"
Cc1cc(=O)n(-c2ccccc2)n1C,inactive,
O=C(CCCN1CCC(O)(c2ccc(Br)cc2)CC1)c1ccc(F)cc1,inactive,
CCN1CCC[C@H]1CNC(=O)c1c(OC)ccc(Br)c1OC,inactive,
COc1cccc2c1C(=O)c1c(O)c3c(c(O)c1C2=O)C[C@@](O)(C(C)=O)C[C@@H]3O[C@H]1C[C@H](N)[C@H](O)[C@H](C)O1,inactive,
O=C(O)CCCCC(=O)O,inactive,
O=c1ccc2ccccc2o1,inactive,
O=c1c(-c2ccccc2)c1-c1ccccc1,inactive,
CCOC(=O)n1ccn(C)c1=S,inactive,
CC1(C)O[C@@H]2C[C@H]3[C@@H]4CCC5=CC(=O)CC[C@]5(C)[C@@]4(F)[C@@H](O)C[C@]3(C)[C@]2(C(=O)CCl)O1,inactive,
CCCCCCCCCCOCC(O)CN (stereo not given),inactive,
CCCCCCCCCCCCCCCCCC(=O)OCC(O)CO (stereo not given),inactive,
c1ccc(OCc2ccc(CCCN3CCOCC3)cc2)cc1,inactive,
COc1ccc(OC)c(C(O)CNC(=O)CN)c1 (stereo not given),inactive,
CC(O)C(=O)O (stereo not given),inactive,
O=c1[nH]c(=O)n([C@H]2C[C@H](O)[C@@H](CO)O2)cc1C(F)(F)F,inactive,
C[C@H](O)C(=O)Nc1c(I)c(C(=O)NC(CO)CO)c(I)c(C(=O)NC(CO)CO)c1I,inactive,
NCCC(O)(P(=O)(O)O)P(=O)(O)O,inactive,
N[C@H](Cc1c[nH]c2ccccc12)C(=O)O,inactive,

Structure (SMILES),Potency,"activity change, negative = inhibition"
CCCN1CCCC[C@H]1C(=O)Nc1c(C)cccc1C,inactive,
CN=C(NC#N)NCCSCc1csc(N=C(N)N)n1,inactive,
Nc1ccc(C(=O)O)cc1,inactive,
CC(C)(Oc1ccc(Cl)cc1)C(=O)O,inactive,
CN(C)CC/C=C1/c2ccccc2COc2ccc(CC(=O)O)cc21,inactive,
N[C@@H](CCC(=O)N[C@@H](CS)C(=O)NCC(=O)O)C(=O)O,inactive,
Oc1c(I)cc(I)c2cccnc12,inactive,
C[C@]12CC[C@H]3[C@@H](CCC4=CC(=O)CC[C@@]43C)[C@@H]1CC[C@@H]2C(=O)CO,inactive,
CN=C(NC#N)Nc1ccc(C2=NNC(=O)CC2C)cc1 (stereo not given),inactive,
CCn1cc(C(=O)O)c(=O)c2cnc(N3CCCC3)nc21,,1.94% [at 6.83 µM] (inactive)
O=C(OCC(O)CO)c1ccccc1Nc1ccnc2cc(Cl)ccc12 (stereo not given),inactive,
COc1ccc(C2C(=O)c3ccccc3C2=O)cc1,inactive,
CCCCCCc1ccc(O)cc1O,inactive,
Cc1ccc(O)c2ncccc12,inactive,
CN1CCCC(CC2c3ccccc3Sc3ccccc32)C1 (stereo not given),inactive,
CCCCOc1ccc(OCCCN2CCOCC2)cc1,inactive,
CC(C)N=C(N)/N=C(\N)Nc1ccc(Cl)cc1,inactive,
